Test results: PubChem BioAssay (EPA / NIEHS)
Records with an inconclusive call do not appear. The source made the active and inactive calls. How the source made its calls: active means hit-call score of the fitted dose curve at least 0.9, where 1 is the maximum; inconclusive means response in the unintended direction; inactive means score below 0.9.

Target: Androgen receptor (Homo sapiens) (UniProt P10275)
Test: ATG_AR_TRANS: Attagene TRANS-FACTORIAL HepG2 Assay for human Androgen Receptor (AR) (AID 2282973)
Conditions: HepG2 Attagene TRANS-FACTORIAL AR reporter transcription
Summary of the method: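 HepG2 cells transiently transfected with AR-Gal4 chimera and GAL4-UAS reporter units; chemical exposure 24 h. Reporter mRNA quantified by RT-PCR with fluorescent labelling and capillary electrophoresis; gain-of-signal fitted against DMSO.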

Chain of Androgen receptor (Homo sapiens) (P10275 whole entry, looked up): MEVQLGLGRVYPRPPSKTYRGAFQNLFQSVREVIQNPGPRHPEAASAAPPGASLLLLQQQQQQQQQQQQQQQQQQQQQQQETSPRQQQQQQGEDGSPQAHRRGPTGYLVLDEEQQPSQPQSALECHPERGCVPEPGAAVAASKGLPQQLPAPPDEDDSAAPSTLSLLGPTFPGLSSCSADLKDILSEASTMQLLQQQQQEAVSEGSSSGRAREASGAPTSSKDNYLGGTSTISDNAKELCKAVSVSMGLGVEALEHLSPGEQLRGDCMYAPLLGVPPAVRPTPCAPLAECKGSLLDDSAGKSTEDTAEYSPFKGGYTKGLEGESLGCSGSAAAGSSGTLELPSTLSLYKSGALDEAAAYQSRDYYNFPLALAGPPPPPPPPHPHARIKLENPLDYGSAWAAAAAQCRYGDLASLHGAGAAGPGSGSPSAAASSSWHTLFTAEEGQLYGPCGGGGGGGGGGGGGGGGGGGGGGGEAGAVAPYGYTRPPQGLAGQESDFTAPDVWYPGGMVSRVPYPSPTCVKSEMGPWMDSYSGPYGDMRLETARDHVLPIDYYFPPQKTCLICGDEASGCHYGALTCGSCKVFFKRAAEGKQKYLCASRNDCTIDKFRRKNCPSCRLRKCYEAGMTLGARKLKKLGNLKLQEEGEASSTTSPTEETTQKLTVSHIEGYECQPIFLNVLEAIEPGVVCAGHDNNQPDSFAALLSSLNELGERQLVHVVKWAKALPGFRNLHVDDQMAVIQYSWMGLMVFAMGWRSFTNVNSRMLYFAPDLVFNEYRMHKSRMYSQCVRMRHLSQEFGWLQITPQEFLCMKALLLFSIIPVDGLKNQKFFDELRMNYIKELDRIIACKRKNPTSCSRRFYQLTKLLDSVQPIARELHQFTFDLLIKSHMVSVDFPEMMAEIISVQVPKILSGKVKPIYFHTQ

SMILES	outcome	AC50
Nc1cc(Cl)c(-c2cc(Cl)c(N)cc2Cl)cc1Cl	inactive	–
C[C@H]1O[C@@H](O[C@H]2[C@@H](O)C[C@H](O[C@H]3[C@@H](O)C[C@H](O[C@H]4CC[C@@]5(C)[C@H](CC[C@@H]6[C@@H]5C[C@@H](O)[C@]5(C)[C@@H](C7=CC(=O)OC7)CC[C@]65O)C4)O[C@@H]3C)O[C@@H]2C)C[C@H](O)[C@@H]1O	inactive	–
CCCCCCOC(=O)c1ccccc1O	inactive	–
C=C(C)C1CC=C(C)C(=O)C1 (stereo unspecified)	inactive	–
CC(C)[C@@H]1CC[C@@H](C)C[C@H]1O	inactive	–
CCN(CC)c1ccc(C(=C2C=CC(=[N+](CC)CC)C=C2)c2ccc(S(=O)(=O)O)cc2S(=O)(=O)[O-])cc1	inactive	–
CCc1cccc(C)c1N(C(=O)C(=O)O)C(C)COC (stereo unspecified)	inactive	–
CCCCCCCCCC[N+](C)(C)[O-]	inactive	–
CC(C)(C)c1cc(CCC(=O)NCCCCCCNC(=O)CCc2cc(C(C)(C)C)c(O)c(C(C)(C)C)c2)cc(C(C)(C)C)c1O	inactive	–
CC(=O)C1(C)CC2=C(CCCC2(C)C)CC1C (stereo unspecified)	–	158 µM (active)
OCc1cccc(Oc2ccccc2)c1	inactive	–
NC(=O)c1nc(-c2cccc(-c3cc(F)ccc3OCC(F)(F)C(F)(F)F)c2)n[nH]1	inactive	–
CCCCCCCC(OC)OC	inactive	–
CC1(C)CCC(C)(C)c2cc(C(=O)Nc3ccc(C(=O)O)cc3)ccc21	inactive	–
Cc1ccc(C)c(O)c1C	inactive	–
NCCNc1cccc2ccccc12	inactive	–
CCCOCCOCCOCCO	inactive	–
CCN(CC)CCOc1ccc(C(=C(Cl)c2ccccc2)c2ccccc2)cc1	inactive	–
CCSC(=O)N(CC(C)C)CC(C)C	inactive	–
CC=CC(=O)OCC(C)C	inactive	–
CCCCCCCCCC(=O)O	inactive	–
N#CSCSc1nc2ccccc2s1	inactive	–
O=C(OC(=O)C(F)(F)C(F)(F)F)C(F)(F)C(F)(F)F	inactive	–
FC(F)(F)C(F)(F)C(F)(F)Br	inactive	–
CCC(C)c1cc([N+](=O)[O-])cc([N+](=O)[O-])c1OC(=O)OC(C)C (stereo unspecified)	inactive	–
CC1=CP(=O)(c2ccccc2)CC1 (stereo unspecified)	inactive	–

SMILES	outcome	AC50
CCc1c(Br)c(Br)c(Br)c(Br)c1Br	inactive	–
CCc1cccc(CC)c1NC(=O)C(=O)O	inactive	–
CCCCOCCOCCOCc1cc2c(cc1CCC)OCO2	inactive	–
O=c1c(-c2ccc(O)cc2)coc2cc(O)cc(O)c12	inactive	–
Cc1nc(-c2ccc3c(c2)CCN(CCC2CCC(NC(=O)/C=C/c4ccc(F)cc4)CC2)CC3)no1 (stereo unspecified)	inactive	–
CCCCCCOc1ccc(O)cc1	inactive	–
COC(=O)CSc1cc(N=c2sc(=O)n3n2CCCC3)c(F)cc1Cl	inactive	–
OCc1ccccc1	inactive	–
Clc1cccnc1	inactive	–
CC1(C)C(=O)N(Br)C(=O)N1Br	inactive	–
O=[N+]([O-])c1ccccc1C(F)(F)F	inactive	–
CO[Si](CCC1CCC2OC2C1)(OC)OC (stereo unspecified)	inactive	–
[Cl][Bi]([Cl])([c]1ccccc1)([c]1ccccc1)[c]1ccccc1	inactive	–
CC(C)(c1ccc(O)cc1)c1ccc(O)cc1	inactive	–
Cc1cc(O)c(C(C)(C)C)cc1C(C)(C)C	inactive	–
COc1cc2c(c(OC)c1OC)-c1ccc(OC)c(=O)cc1[C@@H](NC(C)=O)CC2	inactive	–
Cc1nn(C)c(Oc2ccccc2)c1C=NOCc1ccc(C(=O)OC(C)(C)C)cc1	inactive	–
COc1ccc(O)cc1	inactive	–
COc1nccnc1CC(C)C	inactive	–
BrCc1cccc(Oc2ccccc2)c1	inactive	–
FC(F)(F)C1(F)C(F)(F)C(F)(F)C(F)(F)C1(F)F	inactive	–
CCCN(C1CCN(C(=O)C2CCNCC2)CC1)[C@@H]1CCc2ccc(OC)cc2C1	inactive	–
CCCCCCCCCCCCCC[P+](CCCC)(CCCC)CCCC	inactive	–
CCCCCCCCCCCCCCCCOS(=O)(=O)O	inactive	–
Oc1ccc2ccccc2c1	inactive	–
